Experimental findings from ChEMBL document CHEMBL2218924, “A broad activity screen in support of a chemogenomic map for kinase signalling research and drug discovery” (Biochem J, 2013) are described below.

The term residual activity denotes the signal under treatment as a percentage of the control signal.

Experiment [1] deals with G protein-coupled receptor kinase 5 (Homo sapiens) (UniProt P34947). The following applies: at 1 µM.
Experiment [2] addresses G protein-coupled receptor kinase 6 (Homo sapiens) (UniProt P43250). To be noted: at 1 µM.

Chain of G protein-coupled receptor kinase 6 (Homo sapiens) (P43250 whole entry, looked up): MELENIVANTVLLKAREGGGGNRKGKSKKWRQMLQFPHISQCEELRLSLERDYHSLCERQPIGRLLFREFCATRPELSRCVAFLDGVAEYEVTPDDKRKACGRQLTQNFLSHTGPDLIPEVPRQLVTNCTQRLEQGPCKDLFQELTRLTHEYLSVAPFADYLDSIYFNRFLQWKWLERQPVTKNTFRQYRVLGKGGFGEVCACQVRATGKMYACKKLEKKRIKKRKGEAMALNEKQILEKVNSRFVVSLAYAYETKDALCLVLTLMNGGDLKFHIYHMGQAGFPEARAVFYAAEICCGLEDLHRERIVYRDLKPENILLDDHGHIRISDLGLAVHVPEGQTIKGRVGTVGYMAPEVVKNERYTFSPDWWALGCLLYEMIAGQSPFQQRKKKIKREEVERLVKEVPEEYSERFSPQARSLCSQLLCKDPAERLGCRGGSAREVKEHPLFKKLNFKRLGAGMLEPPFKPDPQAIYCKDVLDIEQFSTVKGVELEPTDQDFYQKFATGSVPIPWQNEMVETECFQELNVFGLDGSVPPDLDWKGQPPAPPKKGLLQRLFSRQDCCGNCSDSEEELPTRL
Chain of G protein-coupled receptor kinase 5 (Homo sapiens) (P34947 whole entry, looked up): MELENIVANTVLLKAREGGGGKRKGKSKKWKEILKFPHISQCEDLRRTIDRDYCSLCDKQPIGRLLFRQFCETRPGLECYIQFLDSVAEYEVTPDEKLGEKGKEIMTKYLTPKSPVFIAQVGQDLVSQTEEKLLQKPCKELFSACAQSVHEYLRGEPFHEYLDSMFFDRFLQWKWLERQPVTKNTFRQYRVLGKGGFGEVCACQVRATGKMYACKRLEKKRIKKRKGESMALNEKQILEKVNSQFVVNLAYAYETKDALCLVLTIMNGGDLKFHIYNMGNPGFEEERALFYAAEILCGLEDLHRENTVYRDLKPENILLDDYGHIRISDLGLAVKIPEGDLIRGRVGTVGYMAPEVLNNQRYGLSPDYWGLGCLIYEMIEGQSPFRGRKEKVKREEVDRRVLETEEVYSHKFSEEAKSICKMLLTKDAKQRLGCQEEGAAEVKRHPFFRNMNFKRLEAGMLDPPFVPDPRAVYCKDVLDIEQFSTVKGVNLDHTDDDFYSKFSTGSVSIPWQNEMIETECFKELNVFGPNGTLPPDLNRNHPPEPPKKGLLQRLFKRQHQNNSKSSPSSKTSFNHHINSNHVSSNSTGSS

`O=Nc1c(-c2c(O)[nH]c3ccccc23)[nH]c2ccccc12`: the residual activity is 92% in experiment [1] and 81% in experiment [2].

On to `COc1ccc(-c2cnc3c(-c4ccsc4)cnn3c2)cc1`, for which the residual activity in experiment [2] is 99%. On the same count and under the same terms, to `NC(=O)c1cccc(-c2cc(Nc3ccc(OC(F)(F)F)cc3)ncn2)c1` belongs 94%. In the case of `O=C1NC(=O)/C(=C/c2ccc3c(c2)OC(F)(F)O3)S1`, the residual activity in experiment [1] stood at 92%; in experiment [2] it was 93%. On the same counts, the results for `Cn1nc2c3c(cccc31)C(=O)c1ccccc1-2` are 102% and 93%. For the compound `N#C/C(=C(\N)Sc1ccc(N)cc1)c1ccccc1C(F)(F)F`, the residual activity is 97% in experiment [1] and 86% in experiment [2]. As to `Cc1cncc2cccc(S(=O)(=O)N3CCCN(C(=O)CN)C[C@H]3C)c12`, the residual activity in experiment [1] was 98%; in experiment [2] it was 84%. Take `O=C1Nc2ccccc2/C1=C1/Nc2ccccc2/C1=N\OCCC(O)CO` (stereo not drawn): the residual activity in experiment [2] is 68%.
